Measured values from PubChem BioAssay.
The source made the active and inactive calls.

What was measured:
[1] = small molecules captured by biotinylated probe aFSTL3 – biochemical, small-molecule microarray, fluorescence 635/667, stem cell growth factor project, primary screen (AID 1064); details: higher = more signal;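 further: measures binding of the biotinylated anti-FSTL3 antibody to printed compounds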
[2] = binders from COS7 lysate, DM2A8 probe, primary screen, torsin A project, cell lysate, small-molecule microarray, fluorescence 635/667 (AID 1065); details: higher = more signal, COS7 lysate expressing mutant human TOR1A
[3] = small molecules captured by biotinylated probe aFGF2 – biochemical, small-molecule microarray, fluorescence 635/667, stem cell growth factor project, primary screen (AID 1067); details: higher = more signal;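 further: measures binding of biotinylated aFGF2 protein to printed compounds on slides; z-score merges feature fluorescence and signal-to-noise across triplicate slides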
[4] = small molecules captured by biotinylated probe aFGF10 – biochemical, small-molecule microarray, fluorescence 635/667, stem cell growth factor project, primary screen (AID 1071); details: higher = more signal;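 further: score merges 667 nm spot intensity and signal to noise from triplicate slides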
[5] = biological target: Neurogenic locus notch homolog protein 2 (Homo sapiens) (UniProt Q04721); experiment: small molecules binding Notch2 protein – biochemical, small-molecule microarray, 635 nm fluorescence, stem cell growth factors, primary screen (AID 1073); details: higher = more signal
Sequence of Neurogenic locus notch homolog protein 2 (Homo sapiens) (Q04721 whole entry, looked up, canonical isoform): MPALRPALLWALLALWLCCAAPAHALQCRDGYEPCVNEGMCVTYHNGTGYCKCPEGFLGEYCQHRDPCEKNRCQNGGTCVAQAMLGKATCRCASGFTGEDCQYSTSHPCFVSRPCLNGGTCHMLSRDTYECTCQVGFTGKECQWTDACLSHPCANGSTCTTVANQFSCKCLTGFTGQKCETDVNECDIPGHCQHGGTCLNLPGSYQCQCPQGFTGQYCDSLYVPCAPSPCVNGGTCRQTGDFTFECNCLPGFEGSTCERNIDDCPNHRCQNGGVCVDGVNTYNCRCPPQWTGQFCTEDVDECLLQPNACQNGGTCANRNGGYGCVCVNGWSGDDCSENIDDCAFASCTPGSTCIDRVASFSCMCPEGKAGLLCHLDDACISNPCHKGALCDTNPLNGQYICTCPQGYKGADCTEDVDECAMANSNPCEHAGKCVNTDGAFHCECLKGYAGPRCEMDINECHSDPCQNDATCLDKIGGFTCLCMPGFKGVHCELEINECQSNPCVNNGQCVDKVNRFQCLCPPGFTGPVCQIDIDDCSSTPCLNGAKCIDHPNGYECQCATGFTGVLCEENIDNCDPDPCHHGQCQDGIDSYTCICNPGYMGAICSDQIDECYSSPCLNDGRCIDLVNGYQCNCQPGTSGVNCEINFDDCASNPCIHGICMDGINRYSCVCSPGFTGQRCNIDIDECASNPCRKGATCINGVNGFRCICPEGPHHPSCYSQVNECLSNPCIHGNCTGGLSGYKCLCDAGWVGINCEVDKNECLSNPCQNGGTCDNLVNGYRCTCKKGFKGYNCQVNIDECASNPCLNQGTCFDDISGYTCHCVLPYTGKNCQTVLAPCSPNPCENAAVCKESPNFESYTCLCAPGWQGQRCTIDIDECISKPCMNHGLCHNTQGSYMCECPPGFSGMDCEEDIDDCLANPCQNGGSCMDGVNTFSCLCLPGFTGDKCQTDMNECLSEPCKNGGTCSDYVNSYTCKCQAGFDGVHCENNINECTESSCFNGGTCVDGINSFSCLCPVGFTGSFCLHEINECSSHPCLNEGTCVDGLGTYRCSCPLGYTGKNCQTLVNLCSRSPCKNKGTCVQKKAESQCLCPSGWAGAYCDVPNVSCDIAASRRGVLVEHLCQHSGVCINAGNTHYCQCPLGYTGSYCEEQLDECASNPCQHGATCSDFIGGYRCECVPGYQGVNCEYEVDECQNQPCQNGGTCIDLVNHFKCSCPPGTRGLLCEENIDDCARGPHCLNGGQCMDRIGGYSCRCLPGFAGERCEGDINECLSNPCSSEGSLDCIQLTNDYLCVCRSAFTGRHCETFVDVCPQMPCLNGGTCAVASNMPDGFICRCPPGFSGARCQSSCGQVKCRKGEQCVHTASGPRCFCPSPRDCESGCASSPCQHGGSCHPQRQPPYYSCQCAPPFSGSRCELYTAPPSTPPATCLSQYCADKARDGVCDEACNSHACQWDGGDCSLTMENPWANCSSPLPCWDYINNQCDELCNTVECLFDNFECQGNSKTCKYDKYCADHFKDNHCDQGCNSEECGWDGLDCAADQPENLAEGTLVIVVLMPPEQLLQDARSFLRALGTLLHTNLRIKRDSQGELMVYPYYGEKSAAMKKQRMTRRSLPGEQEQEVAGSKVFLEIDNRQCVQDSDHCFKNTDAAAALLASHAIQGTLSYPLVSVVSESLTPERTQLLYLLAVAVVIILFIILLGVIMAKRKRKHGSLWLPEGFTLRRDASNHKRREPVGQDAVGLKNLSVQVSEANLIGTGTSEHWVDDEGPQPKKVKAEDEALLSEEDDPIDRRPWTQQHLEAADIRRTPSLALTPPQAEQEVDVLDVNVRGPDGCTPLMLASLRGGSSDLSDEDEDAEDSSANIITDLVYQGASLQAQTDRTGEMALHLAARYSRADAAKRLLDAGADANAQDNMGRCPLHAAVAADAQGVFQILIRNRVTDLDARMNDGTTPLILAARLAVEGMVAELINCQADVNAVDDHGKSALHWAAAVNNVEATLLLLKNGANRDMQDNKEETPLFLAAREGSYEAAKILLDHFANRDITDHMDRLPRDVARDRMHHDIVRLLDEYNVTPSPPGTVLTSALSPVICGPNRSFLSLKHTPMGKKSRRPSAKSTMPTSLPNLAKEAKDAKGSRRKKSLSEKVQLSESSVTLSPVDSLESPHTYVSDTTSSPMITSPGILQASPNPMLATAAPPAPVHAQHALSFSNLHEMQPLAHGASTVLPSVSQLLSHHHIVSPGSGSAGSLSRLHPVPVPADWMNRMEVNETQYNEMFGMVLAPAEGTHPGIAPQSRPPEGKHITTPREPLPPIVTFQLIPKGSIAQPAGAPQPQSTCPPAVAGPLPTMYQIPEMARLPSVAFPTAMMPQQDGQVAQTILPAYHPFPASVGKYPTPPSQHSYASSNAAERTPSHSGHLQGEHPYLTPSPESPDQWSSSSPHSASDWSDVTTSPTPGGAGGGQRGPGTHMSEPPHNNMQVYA

[6] = biological target: Pro-neuregulin-1, membrane-bound isoform (Homo sapiens) (UniProt Q02297); experiment: small molecules binding neuregulin-1 protein – biochemical, small-molecule microarray, fluorescence 635/667, psychiatric disease protein project, primary screen (AID 1075); details: NRG1 binding, 635 nm fluorescence, higher = more signal;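 further: score combines 667 nm spot fluorescence with signal to noise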
Sequence of Pro-neuregulin-1, membrane-bound isoform (Homo sapiens) (Q02297 whole entry, looked up, the tested form may be a part, canonical isoform): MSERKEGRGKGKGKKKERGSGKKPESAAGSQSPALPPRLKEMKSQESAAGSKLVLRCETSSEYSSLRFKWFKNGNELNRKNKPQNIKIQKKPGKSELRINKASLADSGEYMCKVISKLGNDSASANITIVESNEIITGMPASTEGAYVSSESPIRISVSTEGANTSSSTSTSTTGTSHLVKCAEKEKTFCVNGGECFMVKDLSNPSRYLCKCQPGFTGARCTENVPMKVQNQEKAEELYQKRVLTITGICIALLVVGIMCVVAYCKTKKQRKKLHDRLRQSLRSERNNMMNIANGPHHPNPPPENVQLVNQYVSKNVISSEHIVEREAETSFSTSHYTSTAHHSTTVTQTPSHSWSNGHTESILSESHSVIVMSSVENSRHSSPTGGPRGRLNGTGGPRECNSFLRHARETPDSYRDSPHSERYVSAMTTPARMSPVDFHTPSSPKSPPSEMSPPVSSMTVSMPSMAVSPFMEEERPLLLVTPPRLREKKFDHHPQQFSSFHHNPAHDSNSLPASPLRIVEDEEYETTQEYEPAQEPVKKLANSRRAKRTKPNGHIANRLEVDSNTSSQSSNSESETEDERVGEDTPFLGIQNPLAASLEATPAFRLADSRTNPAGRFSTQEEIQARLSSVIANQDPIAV

[7] = tested on: Neuregulin-1 EGF-like domain; experiment: small molecules binding NRG1 EGF domain – biochemical, small-molecule microarray, 635 nm fluorescence, primary screen (AID 1081); details: higher = more signal;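 further: binding of the protein to compounds printed on small-molecule microarray slides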
[8] = FRG1 expression reporter modulators in myotubes – cell-based, C2C12 myotubes, firefly/Renilla luciferase, luminescence, FRG1 inhibition for FSHD, primary screen (AID 1084); details: FRG1 promoter luciferase, higher = more signal, called active from +8 up or from −8 down
[9] = small molecules captured by biotinylated probe aFST – biochemical, small-molecule microarray, fluorescence 635/667, stem cell growth factor project, primary screen (AID 1086); details: higher = more signal;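 further: score merges 667 nm fluorescence with signal-to-noise of each printed compound spot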
[10] = binders of probe aHhip on microarray, primary screen, stem cell growth factor project, biochemical, small-molecule microarray, fluorescence 635/667 (AID 1087); details: higher = more signal;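 further: score merges spot fluorescence at 667nm with spot signal to noise ratio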

| Structure (SMILES) | composite z-score [1] | composite z-score [2] | composite z-score [3] | composite z-score [4] | composite z-score [5] | composite z-score [6] | composite z-score [7] | z-score [8] | composite z-score [9] | composite z-score [10] |
| --- | --- | --- | --- | --- | --- | --- | --- | --- | --- | --- |
| C#CCCCON=C1[C@H]2CCn3c(=O)n(Cc4cc5c(cc4Cl)OCO5)c(=O)n3[C@H]2[C@H](O)[C@@H]2O[C@H]12 | -0.652 | 0.203 | -0.108 | 0.365 | 0.63 | 0.113 | 0.107 | -0.12 (inactive) | 0.241 | -0.0645 |
| CCOC(=O)[C@H](CC(C)C)NC(=O)CCC1CC(OC(=O)NCc2ccc3c(c2)OCO3)CC2(CCCC(COC(=O)NCCC(C)C)O2)O1 (stereo not given in full) | -0.495 | -0.146 | -0.119 | 0.01 | -0.195 | 0.169 | 0.312 | 1.38 (inactive) | -0.11 | -0.291 |
| CCOC(=O)NN=C1C[C@@H](O)[C@@H](O)[C@@H]2[C@@H]3C(=O)N(CC)C(=O)[C@@H]3CC[C@H]12 | -0.431 | 0.36 | -0.1 | 0.389 | 0.384 | -0.313 | 0.539 | -0.323 (inactive) | 0.007 | -0.153 |
| CC(C)=NOC[C@@H](O)[C@H]1O[C@@H]2OC(C)(C)O[C@@H]2[C@H]1O | -0.732 | 0.97 | 0.197 | 0.502 | 1.09 | 0.233 | 0.457 | -0.476 (inactive) | 0.548 | -0.191 |
| CCOC(=O)NN=C1C[C@@H](O)[C@@H](O)[C@@H]2[C@@H]3C(=O)N(c4ccc(F)cc4F)C(=O)[C@@H]3CC[C@H]12 | -0.496 | 0.364 | -0.0131 | 0.202 | 0.501 | -0.0227 | 0.158 | 0.816 (inactive) | 0.411 | -0.137 |
| CCOC(=O)[C@H](Cc1ccccc1)NC(=O)CCC1CC(OC(=O)NCc2ccc3c(c2)OCO3)CC2(CCCC(COC(=O)NCCOC)O2)O1 (stereo not given in full) | -0.444 | 1.85 | -0.0533 | 0.688 | 0.994 | 0.63 | 0.773 | 1.75 (inactive) | 0.412 | 0.524 |
| CO[C@H]1COC(=O)CC=C[C@@H](C)COC(=O)[C@H]2CCCN2C(=O)CC=C[C@H]1C | -0.867 | 2.36 | -0.147 | -0.103 | -0.315 | -0.278 | 1.06 | -0.352 (inactive) | 0.0653 | 0.445 |
| CCOC(=O)CCN1C(=O)[C@H]2[C@H]3[C@H](O)[C@H](O)CC(=NOCC=C(C)CCC=C(C)C)[C@@H]3CC[C@H]2C1=O | 0.149 | 1.13 | -0.133 | 0.84 | 0.845 | 0.258 | 0.658 | -0.594 (inactive) | 0.42 | 0.0515 |
| CCOC(=O)[C@H](CC(C)C)NC(=O)CCC1CC(OC(=O)NCCc2ccc(F)cc2)CC2(CCCC(COC(=O)NCCCN3CCCC3=O)O2)O1 (stereo not given in full) | -0.547 | -0.0261 | -0.0922 | 0.403 | 0.951 | -0.0939 | 0.763 | 0.404 (inactive) | -0.015 | -0.0994 |
| COC(=O)[C@@H]1CC[C@H](C)[C@@H](c2ccc(C)cc2)N1C(=O)c1ccc(C=NO[C@@H](C)c2cc(-c3c(C)cc(C)cc3C)no2)cc1 | -0.4 | 0.58 | -0.166 | 0.219 | 0.239 | 0.0688 | 0.38 | -1.21 (inactive) | 0.188 | -0.0237 |
| COC(=O)[C@H](C)NC(=O)CCC1CC(OC(=O)NCc2ccc3c(c2)OCO3)CC2(CCCC(COC(=O)NCCC(C)C)O2)O1 (stereo not given in full) | -0.312 | 0.255 | -0.0837 | 0.338 | 0.821 | 1.14 | 0.808 | 1.52 (inactive) | 0.0929 | -0.318 |
| COc1ccc(-c2cnnc(CCCn3ccnc3-c3ccccc3)n2)cc1 | -0.368 | 1.45 | -0.121 | 0.763 | 0.426 | 0.278 | 0.585 | 0.64 (inactive) | 0.117 | -0.12 |
| CCOC(=O)[C@H](Cc1ccccc1)NC(=O)CCC1CC(OC(=O)NCc2cccc3ccccc23)CC2(CCCC(COC(=O)NCCc3ccc(Cl)cc3)O2)O1 (stereo not given in full) | -0.487 | 0.0381 | -0.205 | 0.13 | 0.597 | 0.108 | 0.966 | 0.903 (inactive) | -0.0328 | -0.0645 |
| CC(C)CON=C1C[C@@H](O)[C@@H](O)[C@@H]2[C@@H]3C(=O)N(Cc4ccc5c(c4)OCO5)C(=O)[C@@H]3CC[C@@H]12 | -0.345 | -0.142 | 0.0138 | 0.11 | -0.0138 | 0.474 | 0.814 | -0.197 (inactive) | -0.141 | 0.0659 |
| CCc1cc2c(nc1CC)CCN(CCC(C)=NOC[C@@H](C)[C@H](OCc1ccccc1)C(C)C)C2 | -0.251 | -0.176 | -0.226 | -1.25 | -1.17 | -0.769 | -0.47 | -0.856 (inactive) | -1.36 | -0.132 |
| O=C1[C@H]2[C@H]3[C@H](O)[C@H](O)CC(=NO[C@@H]4O[C@H](CO)[C@@H](O)[C@H](O)[C@H]4O)[C@H]3CC[C@H]2C(=O)N1C[C@@H]1CCCO1 | -0.151 | 1.07 | -0.121 | 0.126 | 0.57 | -0.506 | -0.744 | 0.189 (inactive) | 0.045 | -0.0994 |
| C#CCCCON=C1C[C@@H](O)[C@@H](O)[C@@H]2[C@@H]3C(=O)N([C@@H](C)c4ccccc4)C(=O)[C@@H]3CC[C@@H]12 | -0.0065 | -0.318 | -0.17 | -0.46 | -0.351 | -0.191 | -0.934 | 0.0665 (inactive) | -0.069 | -0.267 |
